Assay outcomes as filed in PubChem.
Sampled rows, rich in hits. Any-hit rate of the full collection: about 2.4%.
Imprint erasure = induces erasure of genomic imprints in mouse ES cells. 110,000 tested, 0.02% active. Potency, µM (top dose mostly 60.7 µM), for the others: at the highest dose activity change, positive = activation, most hits filed as activators. mouse ES Peg3-LacZ reporter, beta-gal luminescence, 40 h
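Each well holds 300 Peg3LacZ-Neo (maternal) female ES cells incubated 40 h at 37C, 5% CO2. LacZ is measured by BetaGlo luminescence, with AC50 and maximum efficacy derived from dose-response curves.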
Luciferase inh = inhibitors of firefly luciferase. P08659. AID 411. 72,000 tested, 2.2% active. purified firefly luciferase, luminescence, 8 min. Potency, µM (doses to about 57.1 µM), without a hit: at the highest dose activity change, negative = inhibition, hits mostly inhibitors; note: % is set by controls: 0 for no effect and ±100 for the full control effect; nearly all actives have a fitted effect of over 40% in size
Target sequence (P08659 whole entry, looked up): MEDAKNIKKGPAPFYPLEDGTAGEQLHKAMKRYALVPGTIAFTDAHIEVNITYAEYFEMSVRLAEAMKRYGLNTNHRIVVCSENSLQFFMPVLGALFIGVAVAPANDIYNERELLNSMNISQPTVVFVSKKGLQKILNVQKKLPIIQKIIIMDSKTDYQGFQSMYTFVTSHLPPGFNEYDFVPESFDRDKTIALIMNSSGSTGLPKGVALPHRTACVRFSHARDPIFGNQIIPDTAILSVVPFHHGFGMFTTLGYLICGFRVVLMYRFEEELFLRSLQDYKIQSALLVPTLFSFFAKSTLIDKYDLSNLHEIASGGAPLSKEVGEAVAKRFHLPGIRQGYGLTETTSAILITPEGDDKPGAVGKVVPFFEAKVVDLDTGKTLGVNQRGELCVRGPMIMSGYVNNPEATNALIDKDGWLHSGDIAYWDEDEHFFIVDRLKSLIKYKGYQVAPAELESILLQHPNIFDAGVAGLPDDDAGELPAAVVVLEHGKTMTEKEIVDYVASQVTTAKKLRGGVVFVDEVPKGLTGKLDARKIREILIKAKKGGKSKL
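Here, luciferase activity is measured as luminescence following an 8 min room-temperature reaction at 10 uM ATP, pH 7.2. Every library sample is titrated.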
p53ts 39C tox = kills p53ts cells at the nonpermissive temperature; H1299-p53A138V viability at 39C, ATP luminescence, 24 h; Potency, µM (titrated, usually from 46.1 µM), without a hit: at the top dose activity change, negative = cell killing, usual class: cytotoxic; 130,000 tested, 1.5% active; AID 902; note: % is set by controls: 0 for no effect and ±100 for the full control effect; nearly all actives have a fitted effect of over 55% in size
IkB sig inh = suppresses IkB signaling in ABC-DLBCL reporter cells; ABC-DLBCL IkBa-CBG/CBR dual luciferase ratio, 4 h; response scale: scaled: untreated 0%, proteasome inhibitor 100%; Potency, µM (doses to about 57.1 µM), for the others: top-dose IkBa stabilization activation; 110,000 tested, 0.04% active; AID 445; active = well fitted curve in the direction sought with a large enough effect in the signal ratio, not every such curve was filed as active; inconclusive = small, poorly fitted or top-dose-only effect, or a change in a side signal; the % refers to the signal ratio;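 note: the direction sought is a rising ratio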
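In this assay, an IκBα–CBG68 fusion accumulates when IKK-driven degradation is blocked; native CBR normalizes for cell number. OCI-Ly3 cells were treated 4 h with compound and doxycycline, then green and red light read after Chroma-Glo addition.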
p53ts 32C kill = p53ts cell cytotoxicity, permissive temperature; H1299-p53A138V at 32C, ATP luminescence viability, 24 h; Potency, µM (highest dose often 46.1 µM), without a hit: top-dose activity change, negative = cytotoxicity, hits mostly cytotoxic; 130,000 tested, 0.93% active; AID 924;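 note: 0% = DMSO and -100% = full killing by reference compound; nearly all actives have a fitted effect of over 55% in size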
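Viability by ATPlite luminescence after 24 h compound treatment (up to 46 uM) at the permissive 32C. Cells are H1299 carrying p53 A138V. Scale runs from DMSO basal to 100 uM tamoxifen as full kill; AC50 from Hill fits.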
An asterisk follows results filed as active; ? = inconclusive; / = not tested or not shown; [ ] = dose if it differs, or a comment. Unless noted, calls come from the whole dose curve; as a rule, active = well fitted curve in the direction sought with a large enough effect; inconclusive = small, poorly fitted or top-dose-only effect, or another doubt; inactive = no such curve, though single readings can be large; an effect the other way counts as inactive or inconclusive. Potency is the fitted concentration of half-maximal effect.

SMILES | Imprint erasure | Luciferase inh | p53ts 39C tox | IkB sig inh | p53ts 32C kill
CSc1nc2ccc(NC(=O)C3CCCO3)cc2s1 (stereo not given) | -34% | 25µM* | ? | 3% | ?
COc1ccccc1-n1c(=O)n(C)c2c(C(N)=O)nc(-c3cc(OC)c(OC)c(OC)c3)nc21 | 11%[10.9 µM] | / | -9% | 0% | -5%
COCCCNc1ncnc2nc[nH]c12 | -71% | 6.3µM* | -12% | ? | -11%
CCOc1ccccc1C(=O)Nc1c(C(=O)Nc2ccc(F)cc2)oc2ccccc12 | -25%[10.9 µM] | / | -6% | 4% | 24%
Cc1cc2c(C)nc(-c3ccccc3)nc2o1 | -11% | 1% | -1% | 0% | 5%
O=C(NC1CCCCCCC1)c1ccc2c(c1)OCO2 | -66% | 16µM* | ? | 8% | ?
CCOCCCN(Cc1ccco1)C(=O)c1cc2c(s1)-c1c(C)cccc1OC2 | ? | / | ? | ? | -6%
COc1ccccc1CNS(=O)(=O)c1ccc2c(c1)NC(=O)C(C)C(=O)N2 (stereo not given) | -8%[10.9 µM] | / | -12% | 1% | 7%
Cc1c(/C(O)=C2/C(=O)C(=O)N(CCN3CCOCC3)C2c2cccs2)cnn1-c1ccccc1 (stereo not given) | -6% | 13µM* | 1% | -5% | -29%
O=C(CCCc1ccccc1)N1CCc2ccccc21 | -44% | 13µM* | ? | ? | ?
O=C(COc1ccc(Br)cc1Cl)Nc1ncn[nH]1 | -19%[10.9 µM] | / | ? | -2% | 2.5µM*
CCOC(=O)c1cc(-c2ccccc2)n(CC(=O)Nc2ccccc2OCC)c1C | -4%[10.9 µM] | / | 47% | -1% | 13%
CCC1CCCCN1S(=O)(=O)c1ccc(C(=O)Nc2sc3c(c2C(N)=O)CCC3)cc1 (stereo not given) | -10%[10.9 µM] | / | 9% | ? | 15%
O=C(OCC(=O)c1cccs1)c1ccccc1 | -21% | 13µM* | 10% | 1% | -1%
CC(C)c1ccc2oc(-c3cccc(NC(=O)c4ccc5c(c4)OCCO5)c3)nc2c1 | -11%[10.9 µM] | / | 10µM* | ? | ?
Cc1cc2c(cc1S(=O)(=O)NCc1ccc(F)cc1)OCCN2C | -5%[10.9 µM] | / | -1% | 24% | 0%
Cc1nc2cc(NC(=O)N3c4ccccc4CC3C)ccc2n1C (stereo not given) | -66% | 5µM* | 5µM* | 3% | 6.3µM*
CC(=O)Nc1ccc2nc(-c3cccs3)[nH]c2c1 | -58% | 16µM* | ? | 4% | ?
Cc1ccc(NC(=O)NCC2CCN(Cc3cccc(Cl)c3)CC2)cc1Cl | -19%[10.9 µM] | / | 16µM* | ? | -18%
CCN(Cc1ccccc1)C(=O)Cn1c(=O)n(-c2ccccc2)c(=O)c2c1c1cc(C)ccc1n2C | -7%[10.9 µM] | / | -25% | 0% | -4%
Cc1ccccc1-c1nc2cc(N)ccc2o1 | -57% | 13µM* | ? | 1% | ?
COc1ccc(-c2nc(C)c(CCNC(=O)c3ccccc3Br)s2)cc1OC | -13%[10.9 µM] | / | -26% | 1% | -3%
CC(=O)Nc1nonc1-c1nnc(SCc2ccc(F)cc2)n1C | 4%[10.9 µM] | / | 34% | 3% | -3%
CCN(c1ccc(C)cc1C)S(=O)(=O)c1nnc(NC(=O)c2ccccc2OC)s1 | -15%[10.9 µM] | / | -15% | ? | -1%
CCS(=O)(=O)Nc1ccc(-c2cn3ccsc3n2)cc1 | 7%[10.9 µM] | / | ? | -1% | ?
SMILES | Imprint erasure | Luciferase inh | p53ts 39C tox | IkB sig inh | p53ts 32C kill
O=C(N[C@@H](Cc1ccccc1)C(=O)CCl)OCc1ccccc1 | -30% | -15% | 3.2µM* | ? | 4µM*
Cc1cccc(NC(=O)c2sc(NC(=O)c3ccco3)c(C#N)c2C)c1C | / | 0% | -6% | 1% | -6%
COC(=O)c1ccccc1NC(=O)c1nc(S(=O)(=O)Cc2cccc(C)c2)ncc1Cl | -39%[10.9 µM] | / | -14% | ? | -13%
Cc1ccc(-n2c(SCC(=O)Nc3cc(C)on3)nc3c(c2=O)SC(C)C3)cc1 (stereo not given) | -45% | 0% | ? | -5% | 10µM*
Cc1noc(C)c1COC(=O)c1cc(=O)[nH]c2ccccc12 | -6% | 7% | -5% | 0% | 5%
Cc1ccc2oc(-c3cccc(NC(=O)C4CCCO4)c3)nc2c1 (stereo not given) | -32% | 20µM* | ? | ? | ?
COc1cc(C(=O)NC(c2ccccc2Cl)c2cc(Cl)c3cccnc3c2O)cc(OC)c1OC (stereo not given) | -34%[10.9 µM] | / | ? | 4% | ?
